High-throughput results: PubChem, National Center for Advancing Translational Sciences (NCATS)
Only some compounds are listed: those with a hit (about 8% of all), similar ones and a draw of the others.
SW480 rerep = A quantitative high throughput screen for small molecules that induce DNA re-replication in SW480 colon adenocarcinoma cells; SW480 DNA re-replication, Hoechst DNA content imaging, 48 h; Potency, µM (series often up to 46.1 µM), hits mostly activators; 340,000 tested, 1.8% active; AID 624297, 2012; note: nearly all actives have a fitted effect of over 55% in size
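Treated cells incubate 48 hr (37 C, 5% CO2), are stained 40 min with Hoechst, and nuclear fluorescence is enumerated; a rise in nuclei with high DNA signal marks re-replication.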
MCF10A rerep = A quantitative high throughput screen for small molecules that induce DNA re-replication in MCF 10a normal breast cells. MCF 10A DNA re-replication, Hoechst nuclear intensity, 48 h. Potency, µM (titrated, usually from 46.1 µM), usual class: activators. 350,000 tested, 2.9% active; note: nearly all actives have a fitted effect of over 50% in size
KB-3-1 cytotox = qHTS assay for MDR1-selective chemotherapeutics: Primary screen using the parental adenocarcinoma cell KB-3-1. Potency, µM (highest dose often 46.1 µM), hits mostly cytotoxic. AID 1347075, 2019. 400,000 tested, 1.4% active. KB-3-1 viability, CellTiter-Glo ATP luminescence, 72 h; note: nearly all actives have a fitted effect of over 60% in size
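Here the drug-naive KB-3-1 line serves as comparator for MDR sub-line selectivity; cells received compound titrations, 72 h at 37 °C, then CellTiter-Glo readout.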
HT1080 IDH1KD tx = qHTS for induction of synthetic lethality in tumor cells producing 2HG: qHTS for the HT-1080-IDH1KD cell line. HT-1080 IDH1 knockdown viability, ATP luminescence, 48 h. Potency, µM (top dose mostly 46.1 µM), usual class: cytotoxic. 360,000 tested, 2% active. AID 686971, 2013
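After a 2 h attachment period, IDH1KD HT-1080 cells took pin-transferred compound for 48 h at 37 °C; ATP-based luminescence after 10 min room-temperature reagent incubation reported viability.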
KB-V1 MDR tox = qHTS assay for MDR1-selective chemotherapeutics: Primary screen using the drug-selected MDR subline cells KB-V1; KB-V1 MDR cells viability, CellTiter-Glo, 72 h; Potency, µM (series often up to 46.1 µM), usual class: cytotoxic; 400,000 tested, 3.4% active; note: nearly all actives have a fitted effect of over 60% in size
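In this primary screen, KB-V1 cells overexpressing P-gp are incubated with library compounds (lowest to highest concentration) for 72 h at 37 degrees C before a luminescent ATP viability read.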
HT1080-NT tox = qHTS for induction of synthetic lethality in tumor cells producing 2HG: qHTS for the HT-1080-NT fibrosarcoma cell line; HT-1080-NT fibrosarcoma viability, CellTiter-Glo ATP luminescence, 48 h; Potency, µM (titrated, usually from 46.1 µM), hits mostly cytotoxic; 360,000 tested, 1.6% active;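 note: NT is the 2HG producing partner of a matched IDH1 knockdown line; nearly all actives have a fitted effect of over 55% in size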
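750 cells/well, RPMI + 5% FBS; 2 h settle, compound pin-transfer, 48 h at 37 degrees C. CellTiter-Glo 10 min RT, luminescence. Normalized to DMSO and media-only wells.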
Large screens that a line does not name were inactive. Calls come from the whole dose curve; as a rule, active = well fitted curve in the direction sought with a large enough effect; inconclusive = small, poorly fitted or top-dose-only effect, or another doubt; inactive = no such curve, though single readings can be large; an effect the other way counts as inactive or inconclusive.

COC(=O)c1cc(C#N)c(N2CCN(C)CC2)nc1C	MCF10A rerep 21µM
C=CCN1C(=O)N/C(=C/c2ccccc2OCC(=O)Nc2ccc(F)cc2)C1=O	MCF10A rerep 23.1µM, HT1080-NT tox inconclusive
CCOc1ccc(S(=O)(=O)N2CCCCC2)cc1NC(=O)Cc1cccs1	KB-V1 MDR tox 23µM
CCn1c(SCc2ccc(OC)c(F)c2)nc2ccccc2c1=O	MCF10A rerep 18.4µM, KB-V1 MDR tox inconclusive, HT1080-NT tox inconclusive
O=C1Nc2cc(C(=O)NCCCN3CCOCC3)ccc2S/C1=C/c1cccc(Cl)c1	SW480 rerep 14.6µM, MCF10A rerep 16.4µM
Cc1ncc([N+](=O)[O-])n1CC(=O)Nc1cc(Cl)ccc1Cl	none
CCc1ccc(-c2nn(-c3ccccc3)cc2C2SCC(=O)N2Cc2ccco2)cc1 (stereo not given)	MCF10A rerep inconclusive
Cc1ccc(C(=O)Nc2ccc3oc(-c4ccccc4C)nc3c2)cc1	none (no result: SW480 rerep, MCF10A rerep, HT1080 IDH1KD tx, HT1080-NT tox)
COc1ccc(CN2CCc3ccccc3C2)c(OC)c1	none
Fc1cccc(/C=N/Nc2nncc3ccccc23)c1	none
CN1CCCN(S(=O)(=O)c2ccccc2)c2nc3ccccc3nc21	MCF10A rerep inconclusive
CCOC(=O)NC(c1ccc(C(C)C)cc1)C(Cl)(Cl)Cl (stereo not given)	none
CC(c1ccco1)N(C(=O)c1ccccc1NS(=O)(=O)c1ccc(Cl)c([N+](=O)[O-])c1)c1ccccn1 (stereo not given)	MCF10A rerep 23µM, KB-V1 MDR tox inconclusive
COC(=O)C1=C(C)N(CCCC(=O)O)C(=O)NC1c1cccc(Cl)c1Cl (stereo not given)	KB-3-1 cytotox inconclusive
CCOC(=O)C1=CN(Cc2cccc(-c3ccc(Cl)nc3)c2)S(=O)(=O)N(C)C1C (stereo not given)	KB-V1 MDR tox inconclusive
CCOc1ccc(CNC(=O)c2ccc3c(Cl)c4c(nc3c2)CCCC4)cc1	none (no result: SW480 rerep, MCF10A rerep, HT1080 IDH1KD tx, HT1080-NT tox)
Cc1ccc(Cn2c(C)c(C(=O)NCC(C)C)sc2=O)cc1	KB-V1 MDR tox 13µM (no result: SW480 rerep, MCF10A rerep)
CCN1C(=NCc2cccc(Cl)c2)N[C@@H](c2cccc(C(F)(F)F)c2)C(C(=O)OC)=C1C	none (no result: SW480 rerep, MCF10A rerep, HT1080 IDH1KD tx, HT1080-NT tox)
CCOC(=O)c1cccc(NC(=O)CN(c2ccc(OC)cc2)S(=O)(=O)c2c(C)noc2C)c1	KB-V1 MDR tox 9.2µM
O=c1c2sc3ccccc3c2n(Cc2ccc(F)cc2Cl)c(=O)n1Cc1ccccc1	none (no result: SW480 rerep, MCF10A rerep, HT1080 IDH1KD tx, HT1080-NT tox)
C/C(=N\NC(=S)NCc1ccccc1)c1cccc(Br)c1	HT1080 IDH1KD tx inconclusive, KB-V1 MDR tox inconclusive
COc1cccc(-c2nc(=S)c3c(n2Cc2ccco2)CCCC3)c1	MCF10A rerep 20.6µM, HT1080 IDH1KD tx inconclusive, HT1080-NT tox inconclusive
CCOC(=O)c1c(NC(=O)CCCOc2ccccc2C)sc2c1CCC(C)C2 (stereo not given)	none (no result: SW480 rerep, MCF10A rerep, HT1080 IDH1KD tx, HT1080-NT tox)
C[N+]1(CC(=O)c2ccc(O)c(O)c2)CCOCC1	none (no result: SW480 rerep, MCF10A rerep, HT1080 IDH1KD tx, HT1080-NT tox)
CCCCn1c(=N)c(S(=O)(=O)c2ccc(Br)cc2)cc2c(=O)n3cccc(C)c3nc21	SW480 rerep inconclusive
CCOC(=O)c1cnn(-c2nc(OC)cc(OC)n2)c1C(F)(F)F	KB-V1 MDR tox inconclusive
CC1CCN(CCCC(=O)c2ccc(F)cc2)CC1	none (no result: KB-3-1 cytotox, HT1080 IDH1KD tx, KB-V1 MDR tox, HT1080-NT tox)
CCN(CC)S(=O)(=O)c1ccc(-c2nnc(SCC(=O)N3c4ccccc4CC3C)n2CC)cc1 (stereo not given)	KB-V1 MDR tox 20.6µM
CC1CCN(S(=O)(=O)c2ccc(NC(=O)c3ccncc3)cc2)CC1	MCF10A rerep inconclusive, KB-3-1 cytotox 16µM, HT1080 IDH1KD tx inconclusive, KB-V1 MDR tox inconclusive
COc1ccc(NC(=O)CSc2nc3c(c(=O)[nH]2)CN(Cc2ccccc2)CC3)cc1Cl	KB-V1 MDR tox inconclusive (no result: SW480 rerep, MCF10A rerep, HT1080 IDH1KD tx, HT1080-NT tox)
COc1cc(/C=N/NC(N)=S)ccc1OCC(=O)Nc1ccc(C)c(C)c1	SW480 rerep inconclusive, MCF10A rerep 15µM
CC(=O)c1c(C)[nH]c(C(=O)N2CCN(c3ccc(F)cc3)CC2)c1C	HT1080 IDH1KD tx 10µM, KB-V1 MDR tox inconclusive, HT1080-NT tox inconclusive
CC(=O)c1c(C)[nH]c(C(=O)N2CCN(c3cc(Cl)ccc3C)CC2)c1C	SW480 rerep 9.2µM, MCF10A rerep 10.3µM, KB-3-1 cytotox 4.61µM, HT1080 IDH1KD tx 23.1µM, HT1080-NT tox 16.4µM
CC[C@]1(O)C[C@H]2CN(CCc3c([nH]c4ccccc34)[C@@](C(=O)OC)(c3cc4c(cc3OC)N(C=O)[C@H]3[C@@](O)(C(=O)OC)[C@H](OC(C)=O)[C@]5(CC)C=CCN6CC[C@]43[C@@H]65)C2)C1	SW480 rerep 0.3µM, MCF10A rerep inconclusive, KB-3-1 cytotox 0.12µM (no result: HT1080 IDH1KD tx, HT1080-NT tox)
Cc1cc(=O)[nH]c(SCCCOc2ccc(F)cc2)n1	KB-V1 MDR tox 18.4µM
CCOC(=O)N1CCN(S(=O)(=O)c2ccc(C(=O)Nc3nc4ccc(F)cc4s3)cc2)CC1	MCF10A rerep 16.4µM, KB-3-1 cytotox inconclusive, KB-V1 MDR tox inconclusive
CC(=O)c1c(C(C)=O)c(C)n(-c2ccc(C)c(NC(=O)c3ccccc3Cl)c2)c1C	KB-V1 MDR tox 3.66µM
CCOc1ccc(OCc2cccc(C(=O)N3CCCC3)c2)cc1	KB-V1 MDR tox inconclusive
O=C1C(O)=C(O)C(=O)c2ccccc21	SW480 rerep inconclusive, MCF10A rerep inconclusive
CC1(C(=O)NCc2ccco2)Cc2c(-c3ccccc3)ccnc2O1 (stereo not given)	KB-3-1 cytotox 8.2µM, HT1080 IDH1KD tx inconclusive, KB-V1 MDR tox 7.3µM, HT1080-NT tox inconclusive (no result: SW480 rerep, MCF10A rerep)
CCNc1nc(NC(C)CC)nc(ON=C(C)C)n1 (stereo not given)	none
Nc1c(S(=O)(=O)c2ccccc2)c2nc3ccccc3nc2n1/N=C/c1cccc(O)c1	MCF10A rerep 0.92µM, KB-3-1 cytotox inconclusive, KB-V1 MDR tox inconclusive
COc1ccc(CCNC(=O)c2c(C)nn(CC(C)C)c2Cl)cc1	KB-V1 MDR tox inconclusive
COC(=O)/C(=N/Nc1ccc(C)cc1)N1CCCc2ccccc21	MCF10A rerep inconclusive, KB-V1 MDR tox inconclusive
